This is an account of results in PubChem BioAssay.

A short description of experiment [1]: viability loss with induced miR-34 in A549 – imaging, A549 dox-inducible miR-34, nuclei and caspase counts, primary screen (AID 1347080;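 active means compounds whose cell count with miR-34 switched on is under 0.7 times the count with it off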). Particulars: A549 miR-34 inducible, Hoechst nuclei count, 48 h.
Experiment [2] addresses NAD(+) hydrolase SARM1 (Homo sapiens) (UniProt Q6SZW1). In words: blocking NAD cleavage by SARM1 SAM-TIR – cell lysate, NAD-Glo luminescence (AID 1508614;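 active means compound whose remaining NAD level is above about 45 nM, limit read from the data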). Particulars: SAM-TIR HEK293T lysate NADase, at 1 µM, stronger effect = higher value.
Experiment [3] is described as follows: liver-stage malaria parasite load reduction – cell-based, known kinase inhibitor set, luminescence, hepatoma host viability (AID 624392).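 Further: infected cells incubated roughly two days before readout.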 Particulars: Plasmodium liver stage in hepatoma cells, luciferase luminescence, concentration not given here; liver cell % of control: measured here: host liver cell viability; parasite % of control: stronger effect = lower value.
Experiment [4] in a line: MELAS cybrid and Rieske KO viability enhancers – cell-based, MELAS cybrids, Rieske KO mouse fibroblasts, CellTiter-Glo, primary screen (AID 1508586;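 active means mean z-score across replicates of 1.96 or higher in either the MELAS or the Rieske mutant cell line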;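 further: z relative to plate mean and SD of compound and empty wells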). Particulars: low glucose.
Experiment [5] can be described thus: blockers of polyQ-driven CASP3 activation – cell-based (AID 1583). Particulars: polyglutamine-induced caspase-3 activation, cell assay; stronger effect = higher value;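 tested at 10 µM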.
Experiment [6] is described as follows: yeast 75Q aggregation reduction – 75Q-TubU reporter (AID 1593). Particulars: Yeast 75Q polyglutamine aggregation reporter.
Experiment [7] in a line: restoration of touch response, mutant HTT neurons – whole organism, C. elegans mechanosensory neurons, N-terminal huntingtin (AID 1599). Particulars: C. elegans polyQ-huntingtin mechanosensory neurons, stronger effect = higher value.
Experiment [8] can be described thus: blockers of cytochrome c efflux from mitochondria – biochemical, purified mitochondria (AID 1603).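 Further: mouse liver mitochondria challenged with calcium chloride; signal normalized to the plate average as 100%.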 Particulars: stronger effect = lower value.
Experiment [9] in a line: polyglutamine aggregate formation blockers (AID 1604). Particulars: polyglutamine-induced protein aggregation inhibition assay; stronger effect = higher value; tested at 2.5 µM.
Experiment [10] in a line: rescue of PC12 cells from polyQ htt toxicity – LDH release (AID 1610). Particulars: PC12 mutant huntingtin toxicity, final LDH at 4 uM, stronger effect = lower value.
Experiment [11] can be described thus: glutamate transport activators, MN-1 cells, MN-1 cell line (AID 1612).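 Further: tested at 1 µM final; 0% = mean of DMSO vehicle wells on each plate; positive means more glutamate uptake than control and negative means less.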 Particulars: MN-1 motor neuron cells, stronger effect = higher value.
Experiment [12] in a line: 75Q-TubH aggregate inhibition, S. cerevisiae, yeast (AID 1616). Particulars: S. cerevisiae 75Q-TubH polyglutamine aggregation suppression; stronger effect = higher value.
Experiment [13] can be described thus: compounds altering circadian rhythm period length – cell-based, LOPAC library, luminescence reporter (AID 2774).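 Further: values are relative to mean of DMSO wells on each plate.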 Particulars: circadian reporter cells, at 7 µM, actives lie on both sides.
In experiment [14] the test system is Hepatitis C virus NS3 helicase. The experiment can be described thus: blockers of NS3h binding to ssDNA – biochemical, fluorescence polarization, LOPAC1280 library, primary screen (AID 687035; in the data active means inhibition above about 37%). Particulars: Purified HCV NS3 helicase, Cy5-dT15 ssDNA binding fluorescence polarization; stronger effect = higher value; concentration not given here.
Experiment [15] is described as follows: compounds altering Cy5-DNA-NS3h complex signal – biochemical, LOPAC1280, artefact control for HCV NS3 helicase inhibitor project (AID 687037). Particulars: Cy5-DNA-NS3h complex fluorescence interference counterscreen.
Experiment [16] in a line: galactose survival enhancers in mitochondrial complex I cybrids – cell-based, galactose medium, ATP luminescence, primary screen (AID 1645843;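 active means z-score of at least 1.8 in each of two replicates, scored against plate mean and spread of sample wells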;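 further: positive z means more ATP and so rescue of galactose-driven cybrid death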). Particulars: complex I mutant cybrid cells, 72 h, stronger effect = higher value.
The nature of experiment [17]: GFP-Q80 aggregate reduction, neuronal-like cells, cell-based, NGF-treated PC12, GFPQ80 (AID 1614).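 Further: lower means fewer inclusions and 0 means no inclusions at all.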 Particulars: PC12 NGF-treated GFP-polyQ80 inclusion reduction.
The nature of experiment [18]: P. berghei load reduction in hepatocytes – cell-based, HepG2, luciferase luminescence, HepG2 viability, primary screen (AID 624349; in the data active means parasite load remaining mostly below about 12%, no sharp cut-off; inactive means mostly above about 10%;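 further: 100% = mean of DMSO negative control wells on the same plate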). Particulars: P. berghei liver stage in HepG2, luciferase luminescence, concentration not given here; parasite load remaining: stronger effect = lower value; viability: measured here: HepG2 viability without parasites.
In experiment [19] the target is Mitogen-activated protein kinase 7 (Homo sapiens) (UniProt Q13164). In words: Gal4-ERK5 driven luciferase induction – cell-based, HTS, primary screen (AID 1508626;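 active means luciferase signal above three times the same-plate solvent-only control wells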;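 further: luciferase driven by Gal4-ERK5 fusion binding five Gal4 sites before minimal TATA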). Particulars: HeLa Gal4-ERK5 transactivation, 18 h, at 5 µM, stronger effect = higher value.
[20] abbreviates: stronger effect = lower value, cell number ratio, induced over uninduced.
Where [21] appears, read: measured here: relative caspase fold change +Dox/-Dox.
[22] abbreviates: measured here: total cells with miR-34 induction, stronger effect = lower value.
[23] abbreviates: measured here: total cells without miR-34 induction.
Where [24] appears, read: MELAS cybrid survival, CellTiter-Glo 48 h, stronger effect = higher value.
[25] abbreviates: Rieske KO mouse fibroblast survival, CellTiter-Glo 72 h.

“And” between values parts separate entries of the source, which are not always exact repeats. Equal values may be shown once. Results filed as inconclusive are left out. For part of these data: Measured potencies and affinities stand elsewhere. The source made the active and inactive calls. Unless noted, how the calls were made is not given here.

Sequence of NAD(+) hydrolase SARM1 (Homo sapiens) (Q6SZW1 whole entry, looked up): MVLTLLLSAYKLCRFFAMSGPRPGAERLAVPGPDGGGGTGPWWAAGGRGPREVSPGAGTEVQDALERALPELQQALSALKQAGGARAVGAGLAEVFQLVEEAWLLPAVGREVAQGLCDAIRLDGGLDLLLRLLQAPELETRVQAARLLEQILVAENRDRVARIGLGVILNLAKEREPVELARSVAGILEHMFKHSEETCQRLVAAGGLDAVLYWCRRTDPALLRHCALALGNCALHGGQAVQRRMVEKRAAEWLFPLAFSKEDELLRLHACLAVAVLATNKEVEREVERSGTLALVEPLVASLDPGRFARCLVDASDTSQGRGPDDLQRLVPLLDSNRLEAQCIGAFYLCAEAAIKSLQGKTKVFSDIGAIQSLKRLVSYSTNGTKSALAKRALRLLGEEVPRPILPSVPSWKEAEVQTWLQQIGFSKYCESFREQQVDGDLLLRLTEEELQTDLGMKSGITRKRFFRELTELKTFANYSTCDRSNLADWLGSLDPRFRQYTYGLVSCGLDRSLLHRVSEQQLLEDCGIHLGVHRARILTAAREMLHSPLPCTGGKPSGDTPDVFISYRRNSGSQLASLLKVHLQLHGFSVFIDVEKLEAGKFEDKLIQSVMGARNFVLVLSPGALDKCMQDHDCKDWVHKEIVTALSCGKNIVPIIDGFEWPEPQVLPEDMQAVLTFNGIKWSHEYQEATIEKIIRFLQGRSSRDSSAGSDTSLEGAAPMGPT
Sequence of Mitogen-activated protein kinase 7 (Homo sapiens) (Q13164 whole entry, looked up, the tested form may be a part): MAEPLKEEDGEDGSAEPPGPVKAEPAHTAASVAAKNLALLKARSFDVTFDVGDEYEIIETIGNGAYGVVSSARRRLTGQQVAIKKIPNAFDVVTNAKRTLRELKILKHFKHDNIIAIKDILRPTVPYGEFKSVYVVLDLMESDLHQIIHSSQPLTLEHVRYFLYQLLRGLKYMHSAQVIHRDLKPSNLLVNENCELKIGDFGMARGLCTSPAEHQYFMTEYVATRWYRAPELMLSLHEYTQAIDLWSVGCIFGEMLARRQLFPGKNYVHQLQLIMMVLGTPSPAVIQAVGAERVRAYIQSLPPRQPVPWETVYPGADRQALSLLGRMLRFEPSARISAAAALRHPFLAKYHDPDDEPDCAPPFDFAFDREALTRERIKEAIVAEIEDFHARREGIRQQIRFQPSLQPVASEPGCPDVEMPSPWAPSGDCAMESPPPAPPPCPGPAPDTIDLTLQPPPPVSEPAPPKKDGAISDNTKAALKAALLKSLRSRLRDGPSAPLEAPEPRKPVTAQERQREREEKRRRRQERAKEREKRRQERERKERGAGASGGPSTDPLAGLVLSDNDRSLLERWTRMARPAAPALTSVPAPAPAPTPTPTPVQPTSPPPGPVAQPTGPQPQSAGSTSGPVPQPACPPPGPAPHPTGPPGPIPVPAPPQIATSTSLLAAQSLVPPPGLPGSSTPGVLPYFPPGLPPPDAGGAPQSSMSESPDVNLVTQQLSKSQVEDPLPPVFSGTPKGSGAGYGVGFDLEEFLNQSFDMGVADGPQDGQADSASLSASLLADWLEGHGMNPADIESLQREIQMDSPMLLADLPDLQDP

With `O=C(c1cccnc1)N1CCOCC1`, the values for the fold change in experiment [1] (setting [20]) and in experiment [1] (setting [21]) were 0.924 (inactive) and 0.837, respectively. The values for the cell count in [1] (setting [22]) and in experiment [1] (setting [23]) were 7970 and 8630, respectively. Also, in [2], the remaining NAD was 10 nM (inactive).

On to `Cc1[nH]c(C=C2C(=O)Nc3ccccc32)c(C)c1CCC(=O)O`, for which the liver cell % of control in experiment [3] was 515% and 322% and 191%. For the same compound, the parasite % of control in experiment [3] is 51% (inactive) and 49.5% (inactive) and 54.8% (inactive). For the same compound, the figures for the fold change in [1] (setting [20]) and in experiment [1] (setting [21]) were 0.955 (inactive) and 0.799, respectively. For the same compound, the cell count in [1] (setting [22]) stood at 7040; in [1] (setting [23]), 7360. Moreover, the values for the z-score in experiment [4] (setting [24]) and in experiment [4] (setting [25]) were -0.288 (inactive) and 0.507, respectively.

Consider `COC(C(=O)N1Cc2[nH]nc(NC(=O)c3ccc(N4CCN(C)CC4)cc3)c2C1)c1ccccc1` (stereo unspecified), for which, in experiment [3], the liver cell % of control is 82.1% and 96.2% and 98.6%. In addition, the parasite % of control in experiment [3] was 40.2% (inactive) and 56.3% (inactive) and 75.4% (inactive). Also, the results for the fold change in [1] (setting [20]) and in [1] (setting [21]) were 1.01 (inactive) and 0.994, respectively. Also, the cell count in experiment [1] (setting [22]) came to 1850; in experiment [1] (setting [23]) it was 1820. Further, the values for the z-score in experiment [4] (setting [24]) and in [4] (setting [25]) were 1.1 (inactive) and -2.53, respectively.

Take `CCCCCCCCCCCCCCCCCC(=O)OC(CC(=O)O)C[N+](C)(C)C` (stereo unspecified): the inhibition in experiment [5] is -2.46%; in experiment [14] it was -2% (inactive). The score in experiment [6] was found to be 0.53. The compound further gave a rescue above control in experiment [7] of 6.57. The cytochrome c release ratio in [8] came out at 4.04. In experiment [9], the inhibition of aggregation is 52.4%. In addition, the normalised LDH release in [10] worked out at 0.986. Besides, the glutamate uptake change in experiment [11] is -11.2%. In addition, the aggregation suppression score in experiment [12] is -0.125. Also, in experiment [13], the period change was -0.05 h (inactive). In addition, in experiment [15], the fluorescence ratio (interference) is 1 (inactive). The fold change in [1] (setting [20]) was 0.979 (inactive); in experiment [1] (setting [21]), 0.6. Besides, the cell count in experiment [1] (setting [22]) was 4490; in experiment [1] (setting [23]) it was 4590. Besides, in [16], the z-score is -1.38 (inactive).

Take `CN=C(N)NCCCC(N)C(=O)O` (stereo unspecified): in [5], the inhibition was 9.27%. Moreover, the score in [6] was 2.21. In experiment [7], this compound had a rescue above control of -4.19. The cytochrome c release ratio in experiment [8] stood at 0.94. In addition, in experiment [9], the inhibition of aggregation was -4.76%. Moreover, the glutamate uptake change in experiment [11] was 3.17%. Also, the inclusion score in [17] is 2. In addition, the aggregation suppression score in experiment [12] stood at 1.06. Besides, the fold change in experiment [1] (setting [20]) is 0.944 (inactive); in [1] (setting [21]), 1.42. The cell count is 9430 in experiment [1] (setting [22]) and 9990 in experiment [1] (setting [23]). The z-score in experiment [16] was 1.06 (inactive).

Turning to `C[C@]1(OC(=O)/C=C/c2ccccc2)C[C@@H](O)[C@]2(O)C=CO[C@@H](O[C@@H]3O[C@H](CO)[C@@H](O)[C@H](O)[C@H]3O)[C@@H]21`, the parasite load remaining in experiment [18] was 121% (inactive). Further, in experiment [18], the viability is 74.8%. Further, the fold change is 0.943 (inactive) in experiment [1] (setting [20]) and 0.61 in [1] (setting [21]). Also, the figures for the cell count in experiment [1] (setting [22]) and in experiment [1] (setting [23]) were 9240 and 9800, respectively. Also, the luciferase signal in experiment [19] is 28 AU (inactive).

For the compound `CN1C2CC[C@H]1CC(OC(=O)C(O)c1ccccc1)C2` (stereo partly specified), the score in experiment [6] turned out to be 1.13. Besides, the rescue above control in experiment [7] was -4.02. For the same compound, the glutamate uptake change in experiment [11] is -10.2%. The compound further yielded an inclusion score in [17] of 2. The same compound showed an aggregation suppression score in experiment [12] of 1.37. Moreover, the fold change in experiment [1] (setting [20]) was 0.844 (inactive); in experiment [1] (setting [21]), 1.44. For the same compound, the results for the cell count in experiment [1] (setting [22]) and in [1] (setting [23]) were 10300 and 12200, respectively.
